Sampled rows, rich in hits. Any-hit rate of the full collection: about 3.3%.
Mcl1 Bid PPI = Mcl-1/Bid interaction inhibition | Q07820 | 0.97% of 220,000 active | AID 1021 | TR-FRET Mcl-1/Bid-Dy647 peptide binding, 1536-well | inhibition, % at 21.7 µM;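 active = compounds that cut the binding signal by more than half at the single screening dose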;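 also: His-tagged Mcl-1 with europium anti-His antibody binding Bid BH3 peptide; 0% = Mcl-1 plus peptide wells and 100% = peptide-only wells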
eIF4E 4G PPI = eIF4E/eIF4G interaction inhibition in translation initiation | P63073+Q04637 | TR-FRET eIF4E-eIF4GI(517-606) binding, 2 h | inhibition, % at 21.7 µM | 0.37% of 220,000 active | AID 782;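 also: 0% = full FRET control wells and 100% = background wells lacking eIF4GI fragment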
Mcl1-Noxa inh = Mcl-1/Noxa interaction inhibition. Q07820. 1.5% of 220,000 active. inhibition, % at 21.7 µM. TR-FRET Mcl-1/Noxa peptide binding, 2 h;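 active = compounds that cut the protein-peptide binding signal by more than 50% relative to plate controls in a single-dose test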;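 also: His-tagged Mcl-1 with rhodamine Noxa BH3 peptide and terbium anti-His antibody; 0% = Mcl-1 plus Noxa peptide wells and 100% = peptide-only wells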
p47phox inh = blocks human p47phox regulatory protein of NADPH oxidases; P14598; p47phox/p22phox peptide binding, fluorescence polarization, 2 h; inhibition, % at 24.7 µM; 0.53% of 220,000 active; AID 1274;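 also: 0% = p47phox with labelled peptide and 100% = labelled peptide alone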
Mcl-1 Bim block = human Bim-Mcl-1 interaction inhibition; inhibition, % at 10 µM; 0.1% of 190,000 active; AID 1009; Bead-based flow cytometry, Bim peptide-Mcl-1 binding; in the data active = inhibition above about 40%;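 also: 0% = no compound tracer wells and 100% = peptide blocker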
14-3-3 Bad inh = disrupts binding of bovine 14-3-3 zeta to phospho-Bad peptide; P63103; TR-FRET 14-3-3zeta/Dy647-pBad peptide displacement, 1 h; inhibition, % at 21.7 µM; 0.71% of 220,000 active; AID 781;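 active = inhibition above about 70%, limit read from the data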;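 also: 0% = full 14-3-3 plus peptide FRET controls and 100% = background without 14-3-3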
The depositor's hits bear a star; · = no result shown; [ ] = another dose, or the depositor's remark.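 The calls were made as follows, unless noted: active = inhibition above about 30% (limit read from the data); inactive = the rest.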

SMILES | Mcl1 Bid PPI | eIF4E 4G PPI | Mcl1-Noxa inh | p47phox inh | Mcl-1 Bim block | 14-3-3 Bad inh
Cc1nn(CCCC(=O)N2CCN(c3ccc(F)cc3)CC2)c(C)c1[N+](=O)[O-] | -16.5 | -4.3 | 4.1 | -4.2 | -1.0 | -3.7
Cc1ccc(N2CCN(C(=O)c3ccccc3)CC2)c(C)c1 | -7.1 | 1.8 | 6.0 | 91.5* | -3.0 | 7.5
O=C(N/N=C\C=C\c1ccco1)c1cc(-c2ccc3ccccc3c2)n[nH]1 | -13.6 | 5.9 | 93.2* | -16.8 | -4.0 | -7.2
COc1cccc(C(=O)Nc2cccc(C(=O)NCC(C)C)c2)c1 | -7.3 | -1.6 | 16.6 | -3.5 | -4.0 | 49.8
N#Cc1sc2nc(-c3ccccc3)cc(-c3ccco3)c2c1N | 74.2* | -8.6 | 101.8* | -10.2 | 0.0 | -0.9
CCc1cc(N2CCOCC2)cc2c1[nH]c1ccccc12 | 9.7 | 5.0 | 70.2* | 5.4 | 0.0 | 5.4
CCn1nnnc1SCC(=O)Nc1cccc(NC(C)=O)c1 | -1.9 | 36.7*[fluorescence artefact?] | 10.1 | 7.5 | -1.0 | 0.4
O=C(O)c1ccccc1-c1ccc(/C=c2\sc3nc4cc(Br)cnc4n3c2=O)o1 | 77.5* | 23.0 | 90.8* | -12.9 | -2.0 | 36.0
Cc1sc(NC(=O)Cn2nc(C(F)(F)F)cc2C)c(C(=O)OC(C)C)c1C | -41.6 | 31.0* | -6.8 | -43.8 | -4.0 | -10.4
CCSc1nc2c(c(=O)[nH]c(=O)n2C)n1C/C=C(/C)Cl | -38.3 | 7.0 | 7.8 | 1.3 | 2.0 | 15.2
COC(=O)c1cc(C(=O)Nc2ccc(S(=O)(=O)NC(C)(C)C)cc2)cc([N+](=O)[O-])c1 | -22.5 | 0.3 | 8.8 | -3.3 | -2.0 | -16.0
O=C(CN1C(=O)c2cccc3cccc1c23)Nc1ccc(S(=O)(=O)N2CCOCC2)cc1 | 90.4* | -1.5 | -147.9 | -18.6 | 4.0 | -14.0
CCN(c1ccc(NC(=O)COC(=O)c2cccs2)cc1)C(C)C | -44.5 | 0.6 | 87.2* | -2.3 | 0.0 | -8.0
CCOC(=O)C1CCN(Cc2ccc(F)cc2)CC1 | 51.3* | 5.3 | -13.7 | -0.1 | 0.0 | 60.5
O=C(CCCn1c(=S)[nH]c2ccccc2c1=O)NCCSCc1ccccc1 | -27.7 | -2.0 | 3.5 | -6.7 | 1.0 | -11.3
O=C(CCN1C(=O)S/C(=C\c2ccccc2)C1=O)Nc1ccc(S(=O)(=O)Nc2nccs2)cc1 | -84.5 | -16.6 | 81.6* | -100.0 | -1.0 | -5.1
CCS(=O)(=O)c1ccc(S(=O)(=O)CC)s1 | 70.5* | 6.4 | -7.1 | -12.5 | 0.0 | 13.2
COC(=O)c1ccc(C2N=C(c3cccs3)CC(c3ccccc3O)N2)cc1 (centres undefined) | -2.6 | -0.5 | 0.9 | -7.9 | 0.0 | -1.8
c1ccc(-c2[nH]ncc2CN2CCN(Cc3ccc4c(c3)OCO4)CC2)cc1 | -2.7 | 2.3 | -14.8 | 3.8 | · | 5.9
COc1ccc(N=C2O/C(=C/c3sc(=S)n(CC4CCCO4)c3O)N=C2C#N)cc1 (centres undefined) | -51.6 | -3.2 | 35.0 | 42.5* | · | -6.7
COc1cc2c(c(OC)c1O)C(=O)CO2 | -48.8 | -1.0 | 15.0 | -11.2 | · | -4.6
CCO[C@@H]1OC(C(=O)N2CCN(C)CC2)=C[C@H](c2coc3ccccc3c2=O)[C@H]1CCCO | -8.4 | -3.4 | -7.6 | -3.2 | -3.0 | -0.4
CN(C)CCCNC(CC(=O)Nc1cccc([N+](=O)[O-])c1)C(=O)O (centres undefined) | -7.1 | 3.3 | 8.0 | -4.9 | 0.0 | 4.3
COc1cc(C2CC(=O)N(c3ccc(C)cc3)C(=O)C2)cc(OC)c1OC | -20.3 | 0.2 | -4.8 | -5.8 | · | 2.1
Cc1ccc2cc(C#N)c(SCC(=O)NCc3ccco3)nc2c1 | -7.4 | -2.9 | 24.4 | -31.3 | 0.0 | -13.7
COc1ccc(C(=O)/C=C(\N)C(F)(F)F)c(O)c1 | 15.8 | 3.4 | 69.0* | 3.7 | 0.0 | -1.7
Nc1c(S(=O)(=O)c2ccccc2)c2nc3ccccc3nc2n1/N=C/c1ccco1 | 3.3 | -0.3 | 72.7* | -52.8 | 4.0 | -9.4
COC(=O)CCC(=O)NC(=S)Nc1ccccc1F | -0.6 | -0.2 | 1.7 | -6.0 | -3.0 | -2.3
CCOC(=O)c1cnc(SCC(C)C)nc1N | -8.5 | -4.1 | 11.8 | 5.2 | -5.0 | 2.9
O=C(CSc1ccccn1)N/N=C/c1cc([N+](=O)[O-])ccc1O | -63.0 | -12.9 | -52.8 | 1.4 | · | -3.6

Assay outcomes: PubChem BioAssay, several laboratories
